Measurements reported in ChEMBL document CHEMBL4513216, “Probing the Open Global Health Chemical Diversity Library for Multistage-Active Starting Points for Next-Generation Antimalarials” (ACS Infect Dis, 2020).
Screen size: about 69,000 compounds; about 8,600 (12%) showed an effect of 50% or more. The list comes from a sample in which strong results are over-represented; it also holds similar structures and randomly drawn compounds.

The compounds below were run on Plasmodium berghei (assay: Screen against P. berghei liver stage (PbLuc), transformed with Luciferase, at 10uM). Details: tested at 10 uM.
Format: functional, HepG2

SMILES	INHIBITION [%]
O=c1oc(-c2ccc(F)cc2)nn1CC1CCOC1 (centres undefined)	62.3
COCc1noc(CN2CCC3(CC2)[C@H](O)C[C@@H]3OC)n1	15.8
O=C(CCCOc1ccccc1)N1CCCC(n2cncn2)C1 (centres undefined)	14.133
CC(c1nc(C(C)(C)C)no1)N1CCN(Cc2ccc(C#N)cc2)CC1 (centres undefined)	-4.94
CC(C)N(C)C(=O)C1CCC(=O)N(CCc2cccc(F)c2)C1 (centres undefined)	52.3
OC(COCc1ccccc1)CN1CC(n2cccn2)C1 (centres undefined)	39.6
COC(=O)NCC(=O)N1CCCC(c2ncc[nH]2)C1 (centres undefined)	15.2
Cc1nnc(CN2CCCC2c2ccc(C(C)(C)C)cc2)o1 (centres undefined)	38.8
Cc1cnn(CC2CN(CC(=O)N(C)Cc3ccsc3)CCO2)c1 (centres undefined)	-89
CNC(=O)CCc1cc(C2CCCCN2C)nc(C)n1 (centres undefined)	-11.3
O=S1(=O)NCC2(CCN(Cc3ccncc3)CC2)Oc2ncccc21	44.1
CCc1nccn1C1CCCN(C(=O)c2ccc3c(c2)OCO3)C1 (centres undefined)	34.9
O=C1COc2ccc(Br)cc2CN1CC1CC1	0.0996
O=C(Nc1ccc(F)cc1-c1nc(C2CC2)no1)N1CC[C@@H](O)C1	42.1
CNC(=O)[C@H]1C[C@@H]2CN(C(=O)c3ccsc3)C[C@@H]2N1S(C)(=O)=O	32.2
Cn1nc2c(cc1=O)CN(Cc1coc(-c3cccc(F)c3)n1)CC2	9.54
CCN(CC)c1nc(Nc2cccc(C(C)O)c2)nc2ccccc12 (centres undefined)	87.2
CN(Cc1ccco1)[C@@H]1CN(Cc2ccsc2)C[C@@H]2CCCO[C@@H]21	17.5
CN(C)c1ncnc2c1CCN(Cc1nccs1)CC2	-12.1
Clc1cccc(C[C@@H]2NCCC[C@@H]2Nc2cccc(Cl)c2)c1	92.6
Cc1ccn(-c2ccccc2NCc2ccccn2)n1	2.37
COc1ccc(-n2ncc(C(C)NCc3cnc(SC)nc3)c2C)cc1 (centres undefined)	7.6
CCC(C)C(=O)NCc1cccc(OCCN(C)C2CCOCC2)c1 (centres undefined)	39.5
Cc1cc(NC(=O)N2CCOC(C(N)=O)C2)ccc1Br (centres undefined)	-62.8
CCOC(=O)C1(Cc2ccccc2)CCCN(Cc2nccn2CC)C1 (centres undefined)	35.4
Cn1ccnc1CN1CCCC(CCCc2ccccn2)(C(N)=O)C1 (centres undefined)	10.9
COc1cccc(CN2CC(O)CN(C(=O)C(C)(C)C)CC2=O)c1OC (centres undefined)	58.5

SMILES	INHIBITION [%]
CCOCc1cnc2n1CCN(C(=O)c1cn(C)c3ccccc13)C2C (centres undefined)	57.5
COCCN1CCC(CN(C)c2nc3c(s2)c(C)nn3C)CC1	64.4
CC(C)c1nccn1C1CCCN(C(=O)CCc2cscn2)C1 (centres undefined)	62.1
c1cncc(COCc2nnc3n2CCN(CC2CC2)C3)c1	-15.7
O=C(NC1CC1)c1nnn(-c2cccc(C(F)(F)F)c2)c1C1CC1	18.6
Cc1nc(CSCCC(=O)NCc2ccc(N(C)C)cc2)cs1	-58
COc1ccc(N2CCN(Cc3nc(CSC)no3)CC2=O)cc1	-42.9
CC1CCN(CCCNC(=O)Nc2cc3c(cc2Br)OCCO3)CC1	63.3
COc1ccc(OC)c(-c2cc(C(=O)NCC3(CO)CC3)n(C)n2)c1	6.54
O=C(c1cscn1)N1CCc2ncnc(-c3cccnc3)c2CC1	23.6
O[C@@H]1CN(Cc2cccc(F)c2)CC[C@H]1NCc1ccccn1	43.05
Cc1ccc(NC(=O)N2C[C@@H]3CC[C@H]2CN(Cc2cscn2)C3)cc1	-28.6
Cc1ccc(N2C[C@H](C)[C@]3(CCN(c4cccnc4)C3=O)C2)nn1	38.5
COc1ccccc1N1CCC(N2CCOCC(CO)C2)CC1 (centres undefined)	39
CN(Cc1ccc(Cl)s1)C(=O)Cn1nc(-c2ccc(F)cc2)oc1=O	66.1
CC1N(CC2CC2)C(=O)COC12CCN(Cc1nccs1)CC2 (centres undefined)	31.8
CC(C)(C)c1cc(C[C@H]2CNCC[C@H]2CC(=O)Nc2ccccc2)no1	44.4
NC1(CNC(=O)c2cc3ccccc3[nH]2)CCCC1	-8.28
CC(C)C(=O)N1CC[C@H]2N(C)CC[C@@]2(C(=O)Nc2ccccc2)CC1	44.8
CCN(Cc1cccs1)S(=O)(=O)N(C)C(C)C	44.3
COCc1ccccc1CNC(=O)CNc1ccccc1C(C)=O	-1.79
Cc1ccc(C)c(Sc2nccn(C)c2=O)c1	-13.1
CN1CCOC(CNC(=O)CCCOc2ccccc2F)C1 (centres undefined)	52
CC(=O)Nc1nc(C(=O)NCc2ccc(N3CCCC3)nc2)cs1	13.3
Cc1cc(N2CCCCC2)c(C#N)c(C)n1	25.2
c1ccc2oc(CN3CCCC3c3noc(C4CC4)n3)nc2c1 (centres undefined)	-87.5025
Cc1cccc(C2(CNC(=O)CO)CCCC2)c1	21.5
